Results on 20 compounds are retold here after PubChem BioAssay (NCATS).

SMILES strings stand for the structures. Several values for one entry are separate records, joined by “and”; a condition that tells them apart may be missing. Equal values may be shown once. Values without a mark were called inactive. Results filed as inconclusive are left out. Activity calls are given as the source filed them. Unless noted, the call rests on the fitted dose curve; in most records, active means well fitted inhibition curve with a large enough effect; inconclusive means small, poorly fitted or top-dose-only effect; inactive means flat fitted curve, though single readings scatter. Where only a bound is given, the exact number is not on record here.

Assay [1] addresses Glucocorticoid receptor (Homo sapiens) (UniProt P04150). The assay can be described thus: GR-GFP Redistribution (AID 450;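 active means compounds whose dose series gives a full or clear partial fitted curve of increased nuclear translocation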; further: potency means the concentration at half of the fitted maximal effect). The following applies: U2OS GR-GFP nuclear translocation, laser cytometry, 2 h.
Assay [2] can be described thus: S16 Schwann cell PMP22 intronic element beta-lactamase assay (AID 624044; calls by dose curve; further: nearly all actives have a fitted effect of over 15% in size). The following applies: S16 rat Schwann cells, PMP22 element beta-lactamase FRET, 24 h; series mostly up to 17.1 µM. The method in brief:
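Rat S16 Schwann cells with beta-Lac driven by a PMP22 intronic element, compound-treated 24 h at 37 °C. LiveBLAzer FRET B/G read: 460 nm normalized to potassium clavulanate vs DMSO; 535 nm FRET as viability; concentration-effect curves classified.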

For the next assay, the system named is ATS95. The assay can be described thus: qHTS profiling for inhibitors of Plasmodium falciparum proliferation (AID 504749). Further: nearly all actives have a fitted effect of over 60% in size. Further: potency means the concentration at half of the fitted maximal effect. To be noted: P. falciparum in erythrocytes, SYBR Green DNA, 72 h; series mostly up to 12.8 µM. The method in brief: (§1)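 Parasite proliferation within erythrocytes, 72 h exposure. Endpoint: SYBR Green I fluorescence after overnight lysis at room temperature. Controls: 0.29 uM artemisinin, DMSO.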
In general terms: Quantitative high-throughput screening tests each substance at several concentrations.

In another assay the test system is CP247. The assay is described as above. The following applies: P. falciparum in erythrocytes, SYBR Green DNA, 72 h; series mostly up to 12.8 µM. The method in brief:
as §1

A further assay concerns CP252. The assay is described as above. To be noted: P. falciparum in erythrocytes, SYBR Green DNA, 72 h; series mostly up to 12.8 µM. Summed up: as §1
The test system of the next assay is CP256. The description is as above. The following applies: P. falciparum in erythrocytes, SYBR Green DNA, 72 h; series mostly up to 12.8 µM. The method in brief: as §1
The next assay concerns CP266. The description is as above. The following applies: P. falciparum in erythrocytes, SYBR Green DNA, 72 h; series mostly up to 12.8 µM. Summed up: as §1
For a further assay, the system named is DIV14. The description is as above. The following applies: P. falciparum in erythrocytes, SYBR Green DNA, 72 h; series mostly up to 12.8 µM. The method in brief:
as §1

A further assay relates to P93_24. Described as above. The following applies: P. falciparum in erythrocytes, SYBR Green DNA, 72 h; series mostly up to 12.8 µM. Summed up:
as §1

For a further assay, the system named is P94_40. Described as above. To be noted: P. falciparum in erythrocytes, SYBR Green DNA, 72 h; series mostly up to 12.8 µM. Summed up:
as §1

In a further assay the test system is CP194. The assay is described as above. The following applies: P. falciparum in erythrocytes, SYBR Green DNA, 72 h; series mostly up to 12.8 µM. Summed up:
as §1

For another assay, the system named is CP211. The description is as above. The following applies: P. falciparum in erythrocytes, SYBR Green DNA, 72 h; series mostly up to 12.8 µM. Summed up:
as §1

Another assay relates to CP237. Described as above. To be noted: P. falciparum in erythrocytes, SYBR Green DNA, 72 h; series mostly up to 12.8 µM. The method in brief: as §1
The subject of another assay is CP269. The description is as above. The following applies: P. falciparum in erythrocytes, SYBR Green DNA, 72 h; series mostly up to 12.8 µM. The method in brief: as §1
The test system of a further assay is CP286. The description is as above. The following applies: P. falciparum in erythrocytes, SYBR Green DNA, 72 h; series mostly up to 12.8 µM. The method in brief: as §1
The subject of the next assay is CP297. The assay is described as above. To be noted: P. falciparum in erythrocytes, SYBR Green DNA, 72 h; series mostly up to 12.8 µM. The method in brief: as §1
A further assay has as its system CP325. The description is as above. To be noted: P. falciparum in erythrocytes, SYBR Green DNA, 72 h; series mostly up to 12.8 µM. The method in brief: as §1
A further assay deals with Dd2. Described as above. To be noted: P. falciparum in erythrocytes, SYBR Green DNA, 72 h; series mostly up to 12.8 µM. The method in brief: as §1
The subject of another assay is HB3. The description is as above. The following applies: P. falciparum in erythrocytes, SYBR Green DNA, 72 h; series mostly up to 12.8 µM. Summed up:
as §1

The subject of a further assay is TAB113. Described as above. To be noted: P. falciparum in erythrocytes, SYBR Green DNA, 72 h; series mostly up to 12.8 µM. Summed up: as §1

Sequence of Glucocorticoid receptor (Homo sapiens) (P04150 whole entry, looked up): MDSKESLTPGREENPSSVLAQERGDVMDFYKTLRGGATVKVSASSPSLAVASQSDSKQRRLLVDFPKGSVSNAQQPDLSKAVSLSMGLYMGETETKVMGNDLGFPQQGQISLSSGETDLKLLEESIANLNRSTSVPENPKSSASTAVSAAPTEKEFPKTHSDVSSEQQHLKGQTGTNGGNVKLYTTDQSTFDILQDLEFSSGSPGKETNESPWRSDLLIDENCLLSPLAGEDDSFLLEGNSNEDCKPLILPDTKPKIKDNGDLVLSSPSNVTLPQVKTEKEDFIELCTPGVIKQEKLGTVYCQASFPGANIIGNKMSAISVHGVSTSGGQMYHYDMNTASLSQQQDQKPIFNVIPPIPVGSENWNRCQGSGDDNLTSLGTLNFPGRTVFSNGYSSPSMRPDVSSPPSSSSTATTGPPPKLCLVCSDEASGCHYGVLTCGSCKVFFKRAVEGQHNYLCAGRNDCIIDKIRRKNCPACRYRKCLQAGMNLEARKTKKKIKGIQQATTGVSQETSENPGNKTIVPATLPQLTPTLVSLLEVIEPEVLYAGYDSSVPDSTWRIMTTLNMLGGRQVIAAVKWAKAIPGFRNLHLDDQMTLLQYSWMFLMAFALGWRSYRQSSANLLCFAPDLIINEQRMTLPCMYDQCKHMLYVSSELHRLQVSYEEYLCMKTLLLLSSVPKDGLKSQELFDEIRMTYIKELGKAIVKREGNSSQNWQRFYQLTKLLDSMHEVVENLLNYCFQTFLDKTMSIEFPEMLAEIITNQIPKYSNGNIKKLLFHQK

As for `C=C(C)[C@H]1CC[C@]2(C(=O)O)CC[C@]3(C)[C@@H](CC[C@H]4[C@@]5(C)CC[C@@H](O)C(C)(C)[C@@H]5CC[C@@]43C)[C@H]12`, the Potency in assay [1] is > 20.6 µM.
With `CC1(C)O[C@H]2C[C@@H]3[C@H]4CCC5=CC(=O)CC[C@@]5(C)[C@]4(F)[C@@H](O)C[C@@]3(C)[C@@]2(C(=O)CCl)O1`, the Potency result (in [2]; in the assay on CP266) was “inactive” each time. Moreover, the Potency was 1.58 µM (active) with ATS95; 3.98 µM (active) in the assay on CP247; 3.55 µM (active) in the assay with CP252; 3.55 µM (active) with CP256; 5.1 µM (active) in the assay with DIV14; 3.55 µM (active) in the assay with P93_24. In addition, the Potency in the assay with P94_40 is 3.16 µM (active).
As to `O[C@@](CCN1CCCCC1)(c1ccccc1)[C@@H]1C[C@H]2C=C[C@@H]1C2`, the Potency in assay [1] was > 20.6 µM.
As to `CC=C(/C(=C/C)c1ccc(O)cc1)c1ccc(O)cc1`, the Potency result (in [2]; with ATS95; in the assay with CP194; in the assay with CP211; in the assay on CP237; with CP247) was “inactive” throughout. In addition, the Potency entry in the assay with CP252, in the assay on CP256, with CP266, in the assay with CP269, with CP286 and in the assay on CP297 was “inactive” each time. Further, the Potency result in the assay with CP325, in the assay with DIV14, in the assay on Dd2, in the assay with HB3, in the assay on P93_24 and in the assay with P94_40 was “inactive” throughout. Also, the Potency entry in the assay with TAB113 was “inactive”.
Regarding `Cc1onc(-c2c(F)cccc2Cl)c1C(=O)N[C@H]1C(=O)N2[C@H]1SC(C)(C)[C@H]2C(=O)O`, the Potency in assay [1] is > 20.6 µM.
Consider `COc1cc2c(cc1OC)-c1cc3ccc(OC)c(OC)c3c[n+]1CC2`, for which, in assay [1], the Potency is > 20.6 µM.
On to `C=C(C)[C@H]1CC[C@]2(CO)CC[C@]3(C)[C@@H](CC[C@H]4[C@@]5(C)CC[C@@H](O)C(C)(C)[C@@H]5CC[C@@]43C)[C@H]12`, for which the Potency in assay [1] was > 20.6 µM.
For the compound `CCC(=O)[C@@]1(C)[C@H](C)C[C@@H]2[C@@H]3CCC4=CC(=O)C=C[C@@]4(C)[C@H]3[C@H](O)C[C@]21C`, the Potency entry (in [2]; in the assay on ATS95; with CP194; with CP211; with CP247; in the assay on CP252) was “inactive” throughout. Moreover, the Potency result in the assay on CP256, in the assay on CP266, in the assay with CP269, in the assay on CP297, in the assay on CP325 and with DIV14 was “inactive” in each case. Moreover, the Potency entry in the assay on Dd2, in the assay on HB3, in the assay with P94_40 and in the assay with TAB113 was “inactive” each time. For the same compound, the Potency with CP237 was 3.55 µM (active).
For the compound `O=C(OC[C@@H](O)CO)c1ccccc1Nc1ccnc2cc(Cl)ccc12`, the Potency entry with ATS95, in the assay on CP194, with CP211, in the assay with CP237, in the assay with CP247 and in the assay on CP252 was “inactive” each time. Further, the Potency result in the assay with CP266, with CP269, with CP297, with CP325, with Dd2 and in the assay on HB3 was “inactive” in each case. The Potency result with P93_24, in the assay with P94_40 and with TAB113 was “inactive” throughout.
As for `NC(=O)N[C@H]1NC(=O)NC1=O`, in assay [1], the Potency is > 20.6 µM. For the same compound, the Potency entry (in assay [2]; in the assay on ATS95; in the assay with CP194; in the assay on CP211; in the assay on CP237; with CP247) was “inactive” throughout. Besides, the Potency result in the assay with CP252, with CP256, with CP266, in the assay on CP269, with CP286 and with CP297 was “inactive” throughout. Further, the Potency result in the assay with CP325, with DIV14, with Dd2, with HB3, in the assay with P93_24 and with P94_40 was “inactive” each time. The Potency entry in the assay with TAB113 is “inactive”.
On to `O=C1C=CC(=O)c2c1ccc1c2ccc2ccccc21`, for which the Potency in assay [1] is > 20.6 µM.
Take `Clc1cnccn1`: the Potency in assay [1] is > 20.6 µM.
Same read-out and setting: as for `C1CCC(C(C[C@@H]2CCCCN2)C2CCCCC2)CC1`, the figure is > 20.6 µM.
For the compound `Nc1ncnc2c1ncn2[C@@H]1O[C@H](COP(=O)(O)O)[C@@H](O)[C@@H]1O`, the Potency in [1] is > 20.6 µM.
As to `CCN(CC)CCOC(=O)[C@@H](c1ccccc1)C1CCCCC1`, the Potency in [1] was > 20.6 µM.
Take `C[C@H](CCC(=O)NCC(=O)O)[C@H]1CC[C@H]2[C@H]3[C@@H](C[C@@H](O)[C@]12C)[C@]1(C)CC[C@H](O)C[C@@H]1C[C@@H]3O`: the Potency in assay [1] was > 20.6 µM.
Turning to `C[C@@H]1Cc2ccccc2N1NC(=O)c1ccc(Cl)c(S(N)=O)c1` (stereo partly drawn), the Potency result (in assay [2]; in the assay on ATS95; in the assay on CP194; with CP211; in the assay on CP237; with CP247) was “inactive” each time. Further, the Potency result in the assay with CP252, in the assay on CP256, with CP266, in the assay on CP269, with CP286 and in the assay on CP297 was “inactive” in each case. The Potency result in the assay with DIV14, with Dd2, in the assay with HB3, in the assay on P93_24, with P94_40 and in the assay on TAB113 was “inactive” throughout.
In the case of `O=C(O)[C@@H]1[C@@H]2C[C@H]3c4[nH]c5ccccc5c4CCN3C[C@@H]2CC[C@@H]1O`, the Potency in assay [1] is > 20.6 µM and > 46 µM. The Potency result (in assay [2]; in the assay on Dd2; in the assay on HB3) was “inactive” throughout.
For the compound `CCC(=O)O[C@@H]1[C@H](C)O[C@H](O[C@H]2[C@@H](N(C)C)[C@H](O)[C@@H](O[C@@H]3[C@@H](CC=O)C[C@@H](C)[C@@H](O)/C=C\C=C/C[C@@H](C)OC(=O)C[C@@H](OC(=O)CC)[C@H]3OC)O[C@H]2C)C[C@]1(C)O`, the Potency entry (in [2]; in the assay with ATS95; with CP247; with DIV14; with HB3; with TAB113) was “inactive” throughout. In addition, the Potency in the assay on Dd2 was 3.16 µM (active).
Take `CCOC(=O)Oc1c(OC)cc(C(=O)O[C@H]2C[C@H]3CN4CCc5c([nH]c6cc(OC)ccc56)[C@@H]4C[C@H]3[C@@H](C(=O)OC)[C@@H]2OC)cc1OC`: the Potency in assay [1] was > 20.6 µM; in the assay on CP237 it was 3.16 µM (active); in the assay on CP286 it was 2.51 µM (active); in the assay on CP297, 7.21 µM (active); in the assay on DIV14 it was 5.73 µM (active); with P93_24 it was 3.98 µM (active). Moreover, the Potency with TAB113 was 3.98 µM (active). Besides, in assay [2], the Potency entry is “inactive”.
